# From PMC12529666, “Dysregulation of AGO2-miRNA dynamics underlies the AGO2-associated Lessel–Kreienkamp syndrome”
# B1: ATGTTCCG (ssRNA)
# RNA 1: GAGUUCUACAGUCCGACGAUCCCAACAUGUUCCGCACCUGGAAUUCUCGGGUGCCAA
# RNA 2: UGGAGUGUGACAAUGGUGUUUG
# DNA 1: GATCGTCGGACTGTAGAACTC
# DNA 2: TTGGCACCCGAGAATTCCA
# modifications: constant regions annealed to DNA blockers; guide miR-122 5' phosphate
# B2: GCATCCCG (ssRNA)
# RNA 1: GAGUUCUACAGUCCGACGAUCCCAACGCAUCCCGCACCUGGAAUUCUCGGGUGCCAA
# RNA 2: UGGAGUGUGACAAUGGUGUUUG
# DNA 1: GATCGTCGGACTGTAGAACTC
# DNA 2: TTGGCACCCGAGAATTCCA
# modifications: constant regions annealed to DNA blockers; guide miR-122 5' phosphate
# B3: GTACTCTA (ssRNA)
# RNA 1: GAGUUCUACAGUCCGACGAUCCCAACGUACUCUACACCUGGAAUUCUCGGGUGCCAA
# RNA 2: UGGAGUGUGACAAUGGUGUUUG
# DNA 1: GATCGTCGGACTGTAGAACTC
# DNA 2: TTGGCACCCGAGAATTCCA
# modifications: constant regions annealed to DNA blockers; guide miR-122 5' phosphate
# B4: GCATCTCG (ssRNA)
# RNA 1: GAGUUCUACAGUCCGACGAUCCCAACGCAUCUCGCACCUGGAAUUCUCGGGUGCCAA
# RNA 2: UGGAGUGUGACAAUGGUGUUUG
# DNA 1: GATCGTCGGACTGTAGAACTC
# DNA 2: TTGGCACCCGAGAATTCCA
# modifications: constant regions annealed to DNA blockers; guide miR-122 5' phosphate
# B5: GTGTTTTG (ssRNA)
# RNA 1: GAGUUCUACAGUCCGACGAUCCCAACGUGUUUUGCACCUGGAAUUCUCGGGUGCCAA
# RNA 2: UGGAGUGUGACAAUGGUGUUUG
# DNA 1: GATCGTCGGACTGTAGAACTC
# DNA 2: TTGGCACCCGAGAATTCCA
# modifications: constant regions annealed to DNA blockers; guide miR-122 5' phosphate
# B6: ACGTTCTG (ssRNA)
# RNA 1: GAGUUCUACAGUCCGACGAUCCCAACACGUUCUGCACCUGGAAUUCUCGGGUGCCAA
# RNA 2: UGGAGUGUGACAAUGGUGUUUG
# DNA 1: GATCGTCGGACTGTAGAACTC
# DNA 2: TTGGCACCCGAGAATTCCA
# modifications: constant regions annealed to DNA blockers; guide miR-122 5' phosphate
# B7: ACGTTTTG (ssRNA)
# RNA 1: GAGUUCUACAGUCCGACGAUCCCAACACGUUUUGCACCUGGAAUUCUCGGGUGCCAA
# RNA 2: UGGAGUGUGACAAUGGUGUUUG
# DNA 1: GATCGTCGGACTGTAGAACTC
# DNA 2: TTGGCACCCGAGAATTCCA
# modifications: constant regions annealed to DNA blockers; guide miR-122 5' phosphate
# B8: GCATTTTG (ssRNA)
# RNA 1: GAGUUCUACAGUCCGACGAUCCCAACGCAUUUUGCACCUGGAAUUCUCGGGUGCCAA
# RNA 2: UGGAGUGUGACAAUGGUGUUUG
# DNA 1: GATCGTCGGACTGTAGAACTC
# DNA 2: TTGGCACCCGAGAATTCCA
# modifications: constant regions annealed to DNA blockers; guide miR-122 5' phosphate
# B9: GTATCTTG (ssRNA)
# RNA 1: GAGUUCUACAGUCCGACGAUCCCAACGUAUCUUGCACCUGGAAUUCUCGGGUGCCAA
# RNA 2: UGGAGUGUGACAAUGGUGUUUG
# DNA 1: GATCGTCGGACTGTAGAACTC
# DNA 2: TTGGCACCCGAGAATTCCA
# modifications: constant regions annealed to DNA blockers; guide miR-122 5' phosphate
# B10: GTGTCTTG (ssRNA)
# RNA 1: GAGUUCUACAGUCCGACGAUCCCAACGUGUCUUGCACCUGGAAUUCUCGGGUGCCAA
# RNA 2: UGGAGUGUGACAAUGGUGUUUG
# DNA 1: GATCGTCGGACTGTAGAACTC
# DNA 2: TTGGCACCCGAGAATTCCA
# modifications: constant regions annealed to DNA blockers; guide miR-122 5' phosphate
# B11: GCGCTTTG (ssRNA)
# RNA 1: GAGUUCUACAGUCCGACGAUCCCAACGCGCUUUGCACCUGGAAUUCUCGGGUGCCAA
# RNA 2: UGGAGUGUGACAAUGGUGUUUG
# DNA 1: GATCGTCGGACTGTAGAACTC
# DNA 2: TTGGCACCCGAGAATTCCA
# modifications: constant regions annealed to DNA blockers; guide miR-122 5' phosphate
# B12: ATACCCTG (ssRNA)
# RNA 1: GAGUUCUACAGUCCGACGAUCCCAACAUACCCUGCACCUGGAAUUCUCGGGUGCCAA
# RNA 2: UGGAGUGUGACAAUGGUGUUUG
# DNA 1: GATCGTCGGACTGTAGAACTC
# DNA 2: TTGGCACCCGAGAATTCCA
# modifications: constant regions annealed to DNA blockers; guide miR-122 5' phosphate
# How the values were obtained:
# Test in all cases: RNA Bind-n-Seq (nitrocellulose filter binding and sequencing); miR-122 guide loaded in AGO2; 60 min incubation; 30 mM Tris pH 8.0, 100 mM potassium acetate, 2 mM magnesium acetate, 0.5 mM TCEP, 0.005% NP-40, 0.01 mg/ml yeast tRNA; 3 nM AGO2-miR-122, 100 nM RNA library; 60; high values mean tight binding
# Details in all cases: protein: recombinant; tags: His6 (N-terminal, pFastBac HTA)
# AGO2 L192P = AGO2 L192P (Homo sapiens, UniProt Q9UKV8 1-859, L192P;S387D;S824A;S828D;S831D;S834A)
# In short: (§1)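 His-tagged AGO2 was expressed in Sf9 insect cells by baculovirus, loaded with a synthetic guide RNA, and purified by Ni-NTA and a biotinylated capture oligo. Bound RNA was extracted, reverse-transcribed, barcode-amplified and Illumina-sequenced. Fold enrichment is each sequence's read fraction divided by its input-library read fraction.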
# AGO2 A367P = AGO2 A367P (Homo sapiens, UniProt Q9UKV8 1-859, A367P;S387D;S824A;S828D;S831D;S834A)
# In short: as §1
# AGO2 T357M = AGO2 T357M (Homo sapiens, UniProt Q9UKV8 1-859, T357M;S387D;S824A;S828D;S831D;S834A)
# In short: as §1
# AGO2 L192P, sequence (Q9UKV8 whole entry L192P/S387D/S824A/S828D/S831D/S834A): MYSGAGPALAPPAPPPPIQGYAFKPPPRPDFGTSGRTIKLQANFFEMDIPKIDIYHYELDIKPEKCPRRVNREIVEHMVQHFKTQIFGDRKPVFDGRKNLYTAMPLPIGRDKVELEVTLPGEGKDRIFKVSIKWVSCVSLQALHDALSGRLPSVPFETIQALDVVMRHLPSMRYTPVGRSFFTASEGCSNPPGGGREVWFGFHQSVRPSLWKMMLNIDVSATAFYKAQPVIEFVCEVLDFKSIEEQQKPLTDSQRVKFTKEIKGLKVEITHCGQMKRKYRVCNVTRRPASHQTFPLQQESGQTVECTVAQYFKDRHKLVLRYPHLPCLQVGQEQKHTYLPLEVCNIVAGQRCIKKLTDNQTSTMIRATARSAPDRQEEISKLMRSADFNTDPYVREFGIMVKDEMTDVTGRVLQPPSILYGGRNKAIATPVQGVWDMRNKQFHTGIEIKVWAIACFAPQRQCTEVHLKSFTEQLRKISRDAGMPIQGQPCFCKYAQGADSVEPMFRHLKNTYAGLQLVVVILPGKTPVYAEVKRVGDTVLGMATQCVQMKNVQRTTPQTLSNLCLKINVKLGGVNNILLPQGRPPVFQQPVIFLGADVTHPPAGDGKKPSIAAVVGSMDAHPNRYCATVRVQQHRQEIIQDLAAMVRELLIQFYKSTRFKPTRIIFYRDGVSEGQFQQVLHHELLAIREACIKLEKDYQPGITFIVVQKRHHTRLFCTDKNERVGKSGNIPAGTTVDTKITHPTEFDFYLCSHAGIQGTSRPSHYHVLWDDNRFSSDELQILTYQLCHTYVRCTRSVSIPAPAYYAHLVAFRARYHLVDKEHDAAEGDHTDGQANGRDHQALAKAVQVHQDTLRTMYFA
# AGO2 A367P, sequence (Q9UKV8 whole entry A367P/S387D/S824A/S828D/S831D/S834A): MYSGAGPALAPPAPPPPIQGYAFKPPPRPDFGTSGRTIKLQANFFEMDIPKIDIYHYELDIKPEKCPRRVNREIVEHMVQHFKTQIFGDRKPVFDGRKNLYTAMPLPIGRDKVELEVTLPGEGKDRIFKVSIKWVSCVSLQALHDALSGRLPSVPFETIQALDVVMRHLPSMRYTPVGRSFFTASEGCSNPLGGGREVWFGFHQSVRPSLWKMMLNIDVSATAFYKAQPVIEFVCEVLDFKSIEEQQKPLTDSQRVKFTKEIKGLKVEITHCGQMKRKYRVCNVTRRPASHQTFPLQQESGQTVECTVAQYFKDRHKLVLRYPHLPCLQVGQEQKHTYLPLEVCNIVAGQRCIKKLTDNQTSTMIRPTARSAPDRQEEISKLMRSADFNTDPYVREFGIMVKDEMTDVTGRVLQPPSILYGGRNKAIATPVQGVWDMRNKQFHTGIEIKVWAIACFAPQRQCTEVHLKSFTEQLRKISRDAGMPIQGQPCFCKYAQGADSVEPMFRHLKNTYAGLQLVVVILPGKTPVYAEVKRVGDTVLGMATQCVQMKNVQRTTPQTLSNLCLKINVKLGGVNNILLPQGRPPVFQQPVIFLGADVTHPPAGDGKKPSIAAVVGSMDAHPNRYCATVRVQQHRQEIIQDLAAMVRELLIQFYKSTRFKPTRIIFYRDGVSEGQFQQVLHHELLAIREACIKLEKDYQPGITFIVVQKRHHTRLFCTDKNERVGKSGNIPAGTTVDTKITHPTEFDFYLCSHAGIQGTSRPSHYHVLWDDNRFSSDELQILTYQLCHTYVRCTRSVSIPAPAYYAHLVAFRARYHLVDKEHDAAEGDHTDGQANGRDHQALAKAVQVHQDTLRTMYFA
# AGO2 T357M, sequence (Q9UKV8 whole entry T357M/S387D/S824A/S828D/S831D/S834A): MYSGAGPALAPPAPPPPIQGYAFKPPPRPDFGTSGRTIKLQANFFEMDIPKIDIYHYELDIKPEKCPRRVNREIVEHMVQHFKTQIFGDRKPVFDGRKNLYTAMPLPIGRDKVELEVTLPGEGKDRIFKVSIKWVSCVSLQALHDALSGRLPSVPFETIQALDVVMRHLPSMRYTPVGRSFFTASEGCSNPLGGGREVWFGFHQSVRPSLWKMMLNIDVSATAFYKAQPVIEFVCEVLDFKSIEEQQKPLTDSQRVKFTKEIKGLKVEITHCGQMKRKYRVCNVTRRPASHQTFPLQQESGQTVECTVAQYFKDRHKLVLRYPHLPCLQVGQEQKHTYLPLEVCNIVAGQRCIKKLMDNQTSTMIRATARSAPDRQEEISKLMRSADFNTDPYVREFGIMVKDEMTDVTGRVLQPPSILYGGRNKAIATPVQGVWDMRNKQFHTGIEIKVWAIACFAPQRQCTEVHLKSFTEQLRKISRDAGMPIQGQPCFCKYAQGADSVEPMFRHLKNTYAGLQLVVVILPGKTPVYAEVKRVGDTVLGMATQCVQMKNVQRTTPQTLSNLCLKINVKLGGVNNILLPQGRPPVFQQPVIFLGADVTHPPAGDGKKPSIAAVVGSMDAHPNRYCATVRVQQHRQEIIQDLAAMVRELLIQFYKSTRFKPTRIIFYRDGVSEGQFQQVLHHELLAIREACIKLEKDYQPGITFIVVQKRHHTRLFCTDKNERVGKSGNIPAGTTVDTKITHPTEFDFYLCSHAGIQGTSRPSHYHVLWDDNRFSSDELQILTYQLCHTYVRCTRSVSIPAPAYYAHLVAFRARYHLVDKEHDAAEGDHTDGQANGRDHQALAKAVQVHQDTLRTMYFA
Binder,binding signal (AGO2 L192P),binding signal (AGO2 A367P),binding signal (AGO2 T357M)
B1,0.352 fold enrichment over input,0.121 fold enrichment over input,0.475 fold enrichment over input
B2,0.376 fold enrichment over input,0.143 fold enrichment over input,0.478 fold enrichment over input
B3,0.425 fold enrichment over input,0.181 fold enrichment over input,0.539 fold enrichment over input
B4,0.321 fold enrichment over input,0.121 fold enrichment over input,0.4 fold enrichment over input
B5,0.344 fold enrichment over input,0.129 fold enrichment over input,0.483 fold enrichment over input
B6,0.334 fold enrichment over input,0.128 fold enrichment over input,0.445 fold enrichment over input
B7,0.342 fold enrichment over input,0.136 fold enrichment over input,0.495 fold enrichment over input
B8,0.36 fold enrichment over input,0.127 fold enrichment over input,0.449 fold enrichment over input
B9,0.32 fold enrichment over input,0.127 fold enrichment over input,0.448 fold enrichment over input
B10,0.335 fold enrichment over input,0.131 fold enrichment over input,0.447 fold enrichment over input
B11,0.333 fold enrichment over input,0.137 fold enrichment over input,0.462 fold enrichment over input
B12,0.364 fold enrichment over input,0.126 fold enrichment over input,0.522 fold enrichment over input
